Growth data for 16 molecules are collected here from PubChem BioAssay (NCI).

Some test systems named below: HCT-15 colon; HT29 colon; SNB-75 CNS; SNB-19 CNS; U251 CNS; LOX IMVI melanoma; SK-MEL-28 melanoma; UACC-62 melanoma; PC-3 prostate; SK-MEL-5 melanoma.
Common to all, as to assay: NCI-60 one-dose screen, 48 h (100 = growth as untreated, 0 = no growth, -100 = all killed)
Conditions in all cases: 10 µM unless noted

The panel holds about 83,000 compounds, 20% with a hit somewhere; the sample as a whole holds those more often.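 Cells were grown in 96-well plates and exposed to the test compound at a single concentration for 48 hours; results are reported as percent growth, with values below 10 considered active.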 Unmarked numbers belong to inactive results. Calls of active or inactive are those of the source.

Consider `Oc1ccc(Nc2ccccc2)cc1`, for which the growth in the test on HCT-15 colon was 82.5%; in the test with HT29 colon, 99.3%; with SNB-75 CNS, 85.5%; in the test with SNB-19 CNS, 85.8%; in the test with U251 CNS it was 86%; in the test with LOX IMVI melanoma, 71.4%. The growth in the test on SK-MEL-28 melanoma was 102%.
With `COc1cc(-c2c(C#N)c(-c3cccs3)nc3c2c(-c2ccccc2)nn3-c2ccccc2)ccc1O`, the growth in the test on HCT-15 colon is 73.5%; in the test on HT29 colon it was 74.8%; in the test with SNB-75 CNS it was 79.8%; in the test on U251 CNS it was 78.3%; in the test on UACC-62 melanoma it was 83.5%; with SK-MEL-28 melanoma, 96.1%.
As to `COc1ccc(-c2nc(Nc3ccc(-c4nc5ccccc5[nH]4)cc3)nc(N3CCOCC3)n2)cc1`, the growth with HCT-15 colon is -62.2% (active); in the test with HT29 colon, -23.1% (active); in the test with SNB-75 CNS it was -19.2% (active); in the test on U251 CNS, 6.38% (active); in the test with PC-3 prostate, 2.31% (active); in the test on SK-MEL-5 melanoma, -90.7% (active). Moreover, the figures for the growth in the test with LOX IMVI melanoma and with SK-MEL-28 melanoma were -75.6% (active) and -34% (active), respectively.
Consider `OCC12CCCC(CO)(COC1)C2O` (stereo not given), for which the growth in the test on HCT-15 colon was 106%; with HT29 colon, 105%; in the test on SNB-75 CNS it was 96.4%; with U251 CNS, 99.2%; in the test on PC-3 prostate it was 99.7%; in the test on SK-MEL-5 melanoma, 99.8%. Besides, the values for the growth in the test with LOX IMVI melanoma and in the test on SK-MEL-28 melanoma were 98.6% and 107%, respectively.
Turning to `Cn1cc(-c2csc(-c3cn(C(=O)OC(C)(C)C)c4ccc(Br)cc34)n2)c2cccnc21`, the growth in the test with HCT-15 colon is 93.4%; with HT29 colon, 93.4%; with SNB-75 CNS, 78.9%; with U251 CNS, 87.4%; with SK-MEL-5 melanoma, 97%; in the test on SK-MEL-28 melanoma, 108%.
Take `COc1ccc(C2=NN(c3nc(-c4ccc(OC)cc4)c(C#N)c(=O)n3C)C(=O)CC2)cc1`: the growth in the test with HCT-15 colon was 106%; in the test on HT29 colon, 109%; in the test with SNB-75 CNS, 86.5%; in the test with U251 CNS, 100%; in the test on PC-3 prostate it was 82.4%; in the test on LOX IMVI melanoma, 101%.
For the molecule `COc1ccc(C2(Cl)c3ccccc3N(c3ccccc3)c3ccccc32)cc1`, the growth with HCT-15 colon was 8.52% (active); with HT29 colon, 3.7% (active); with SNB-75 CNS, 3.72% (active); in the test with U251 CNS, -87.5% (active); in the test with PC-3 prostate it was -24.4% (active); in the test on LOX IMVI melanoma, -84.3% (active). In addition, the growth in the test on SK-MEL-28 melanoma is -74.7% (active).
As to `O=c1c(CNc2ccc(S(=O)(=O)Nc3nccs3)cc2)coc2ccccc12`, the growth with HCT-15 colon is 99.9%; in the test with HT29 colon it was 101%; in the test on SNB-75 CNS, 73.8%; in the test with U251 CNS, 95.4%; in the test with PC-3 prostate it was 107%; in the test with SK-MEL-5 melanoma, 98.3%. Further, the growth in the test with UACC-62 melanoma was 97.9%; with SK-MEL-28 melanoma, 121%.
As for `Nc1c(C(=O)Nc2cccc3ccccc23)sc2nc3c(cc12)CCCC3`, the growth was 26.8% in the test with HCT-15 colon; 2.73% (active) in the test with HT29 colon; 37.9% with SNB-75 CNS; 25.4% in the test on U251 CNS; 39.9% in the test with PC-3 prostate; 28.2% in the test on SK-MEL-5 melanoma. For the same molecule, in the test with LOX IMVI melanoma, the growth was 38.6%.
On to `N#CC1c2ccccc2-c2ccccc2N1C(=O)c1ccccc1` (stereo not given), for which the growth in the test with HCT-15 colon was 12.4%; in the test on HT29 colon, 12.3%; with SNB-75 CNS it was 39.8%; in the test on U251 CNS it was 18.4%; in the test with UACC-62 melanoma, 22.3%; in the test with LOX IMVI melanoma, 29.9%. Further, the growth in the test with SK-MEL-28 melanoma was 58.3%.
On to `COc1cc(-c2cc3ncccc3c3nc(N)c4cccnc4c23)cc(OC)c1OC`, for which the growth was 21.5% with HCT-15 colon; 4.14% (active) in the test with HT29 colon; 6.07% (active) in the test on SNB-75 CNS; 18.9% in the test on U251 CNS; 22% with PC-3 prostate; 15.8% in the test on SK-MEL-5 melanoma. The growth with LOX IMVI melanoma was 24.1%; in the test on SK-MEL-28 melanoma, 62.7%.
On to `COc1cc(-c2cc3ncccc3c3[nH]c(=O)c4cccnc4c23)cc(OC)c1OC`, for which the growth in the test with HCT-15 colon was 30.6%; in the test on HT29 colon it was 8% (active); in the test on SNB-75 CNS it was -3.35% (active); in the test on U251 CNS, 16.8%; in the test on PC-3 prostate, 13.2%; with SK-MEL-5 melanoma, -5.2% (active). In addition, the growth was 42.5% in the test with LOX IMVI melanoma and 68.2% in the test on SK-MEL-28 melanoma.
On to `O=[N+]([O-])c1ccc(N/N=C(\C(=N/Nc2ccc([N+](=O)[O-])cc2[N+](=O)[O-])c2ccccc2)c2ccccc2)c([N+](=O)[O-])c1`, for which the growth in the test on HT29 colon is 63.5%; in the test on SNB-75 CNS, 99%; in the test on U251 CNS it was 36.4%; with PC-3 prostate, 85.2%; in the test on SK-MEL-5 melanoma it was 94.3%; in the test on LOX IMVI melanoma, 97.7%. In addition, the growth with SK-MEL-28 melanoma was 101%.
On to `O=c1c2sc3ncc(Br)cc3c2ncn1-c1cccc(Cl)c1`, for which the growth with HT29 colon was 71.5%; in the test with SNB-75 CNS, 16.4%; with U251 CNS it was 33.4%; with PC-3 prostate, 81.9%; in the test on SK-MEL-5 melanoma it was 76.2%; in the test with UACC-62 melanoma, 80.3%. In the test with SK-MEL-28 melanoma, the growth is 78%.
As to `C=C(C)[C@@H]1CC[C@]2(C(=O)N3CCCNCC3)CC[C@]3(C)[C@H](CC[C@@H]4[C@@]5(C)CCC(=O)C(C)(C)[C@@H]5CC[C@]43C)[C@@H]12`, the growth in the test on HT29 colon is 61%; with SNB-75 CNS, 56.9%; in the test with SNB-19 CNS, 91.2%; with U251 CNS, 78%; with PC-3 prostate it was 78.3%; in the test on SK-MEL-5 melanoma, 94.1%. Moreover, the growth with SK-MEL-28 melanoma was 103%.
For the molecule `CCN1CCN(c2nc(C)cc(N(CCCNc3ccnc4cc(Cl)ccc34)Cc3ccco3)n2)CC1`, the growth with HT29 colon was 11.4%; in the test with SNB-75 CNS, 66.8%; with SNB-19 CNS, 73.1%; in the test on U251 CNS it was 42.2%; with PC-3 prostate, 53.9%; in the test with SK-MEL-5 melanoma, -37.8% (active). Also, the growth in the test with LOX IMVI melanoma is 9.87% (active); in the test on SK-MEL-28 melanoma, -63.7% (active).
